Measured values from PubChem BioAssay (NCATS).
Inconclusive results are not listed. Entries that show only a call come without a potency. Values without a mark were called inactive. Active and inactive are the calls of the source. Calls follow the shape of the dose curve; as a rule, active = well fitted activation curve with a large enough effect; inconclusive = small, poorly fitted or top-dose-only effect; inactive = no such curve, though single readings can be large or run the other way.

biological target: Rap guanine nucleotide exchange factor 4 (Homo sapiens) (UniProt Q8WZA2); assay: Confirmatory qHTS for agonist of cAMP-regulated guanine nucleotide exchange factor 4 (EPAC2) (AID 1645884); conditions: EPAC2 GEF activity, Rap1B-BODIPY-GDP fluorescence; series mostly up to 154 µM;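 also: nucleotide exchange releases bodipy-GDP from Rap1 and this lowers its fluorescence; nearly all actives have a fitted effect of over 65% in size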
Sequence (Q8WZA2 whole entry, looked up): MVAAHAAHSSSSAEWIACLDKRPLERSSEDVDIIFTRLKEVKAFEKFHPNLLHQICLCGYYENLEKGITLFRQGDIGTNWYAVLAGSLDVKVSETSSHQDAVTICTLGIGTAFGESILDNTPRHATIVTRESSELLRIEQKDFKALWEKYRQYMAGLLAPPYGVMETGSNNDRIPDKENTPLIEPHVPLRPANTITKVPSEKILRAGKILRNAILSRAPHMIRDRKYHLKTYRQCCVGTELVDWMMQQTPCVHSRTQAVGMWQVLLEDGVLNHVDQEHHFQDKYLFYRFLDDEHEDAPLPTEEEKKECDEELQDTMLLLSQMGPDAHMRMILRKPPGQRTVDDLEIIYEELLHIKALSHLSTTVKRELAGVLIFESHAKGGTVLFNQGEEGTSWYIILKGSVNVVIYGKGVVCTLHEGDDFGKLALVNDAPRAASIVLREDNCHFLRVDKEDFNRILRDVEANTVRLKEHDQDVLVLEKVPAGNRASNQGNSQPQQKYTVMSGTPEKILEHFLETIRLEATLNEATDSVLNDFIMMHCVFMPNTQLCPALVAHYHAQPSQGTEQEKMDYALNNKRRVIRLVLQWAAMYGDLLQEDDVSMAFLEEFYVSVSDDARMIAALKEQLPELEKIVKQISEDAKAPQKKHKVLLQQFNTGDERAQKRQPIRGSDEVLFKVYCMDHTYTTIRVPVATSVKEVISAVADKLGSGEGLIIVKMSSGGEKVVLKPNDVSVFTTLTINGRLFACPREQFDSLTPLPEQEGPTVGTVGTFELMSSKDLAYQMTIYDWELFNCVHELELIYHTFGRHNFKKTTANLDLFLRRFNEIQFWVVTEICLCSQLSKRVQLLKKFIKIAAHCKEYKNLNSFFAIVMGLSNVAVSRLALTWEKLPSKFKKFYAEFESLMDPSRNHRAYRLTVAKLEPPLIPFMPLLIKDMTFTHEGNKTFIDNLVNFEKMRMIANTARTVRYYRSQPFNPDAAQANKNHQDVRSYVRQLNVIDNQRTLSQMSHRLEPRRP
Potency is read from the fitted curve at half-maximal effect.

Structure (SMILES)	Potency	activation
CCN(CC)c1ccc2cc(-c3nc(-c4ccccc4F)no3)c(=O)oc2c1	5.01 µM (active)	
Cc1ccc(-c2cc(C(=O)Nc3ccc4c(c3)OCCO4)c3ccccc3n2)cc1		9.86% [at 17.1 µM, percent relative to cAMP agonist control]
C[C@@H]1CN([C@@H](C)CO)S(=O)(=O)c2ccc(Br)cc2O[C@H]1CN(C)Cc1ccccc1F	inactive	
COCCn1c(=N)c(C(=O)NC2CCCC2)cc2c(=O)n3cc(C)ccc3nc21	inactive	
COc1ccc(C2C=C(c3ccccc3)Nc3nnnn32)cc1 (stereo not given)	inactive	
CC(=O)/C(=C/N(C)C)Sc1ccc(C)cc1	inactive	
Cc1ccc(C(=O)NCCCNC(=O)c2ccco2)cn1	inactive	
CC(C)(C)c1ccc(OCCC(=O)OCC(=O)Nc2ccc(N3CCOCC3)cc2)cc1	inactive	
CC1(C(=O)NS(=O)(=O)c2ccc(Cl)s2)CCN1C(=O)C1(c2ccc(Cl)cc2)CCC1 (stereo not given)	inactive	
C#CC(c1ccccc1)(c1ccccc1)n1ccnc1	inactive	
O=C(O)CCn1cc(/C=C2\NC(=S)N(c3ccccc3)C2=O)c(-c2ccc(Br)cc2)n1	inactive	
COc1ccc(/C=C2/SC(=S)N(c3ccc(S(=O)(=O)Nc4nccs4)cc3)C2=O)cc1	inactive	
COc1ccc(OC)c(NC(=O)CN(C)CCOc2ccc(Br)cc2)c1	inactive	
COCCCN1C(=O)C(CC(=O)NCc2cccc3ccccc23)CC(C(=O)N2CCCCCC2)=C1C (stereo not given)	inactive	
CC(=N\NC(=O)c1ccccc1)/C(=N/O)C(=O)Nc1ccccc1		7.97% [at 17.1 µM, percent relative to cAMP agonist control]
COC(=O)c1cc2oc(C)cc2n1Cc1c(C)cc(C)cc1C	inactive	
COc1ccc(N2CCN(C(=O)c3cc(C)on3)CC2)cc1	inactive	
CS(=O)(=O)c1ccc2c(c1)sc1nc(=O)c(/C=C3/C=CC(=O)C(O)=C3)c(N)n12	inactive	
CCNC(=O)C1(C)CCN(C(=O)c2ccc(C(=O)OC)cc2)C1 (stereo not given)	inactive	
COc1ccc(C(C)=O)cc1COc1ccc(F)cc1		4.69% [at 17.1 µM, percent relative to cAMP agonist control]

Structure (SMILES)	Potency	activation
O=C(O)c1ccccc1N/N=C/C1=C(N2CCOCC2)C(=C\c2ccccc2)/CC1	inactive	
CCCCOC(=O)CSc1nnc(-c2ccc(Cl)cc2Cl)o1		5.42% [at 17.1 µM, percent relative to cAMP agonist control]
CC(=O)Nc1ccc(C=NNc2ccc(S(=O)(=O)Nc3ccccc3C(=O)O)cc2[N+](=O)[O-])cc1		0.331% [at 17.1 µM, percent relative to cAMP agonist control]
CC1=NN(c2ccccc2)C(=O)C1/C=C1\NC(=S)NC1=O (stereo not given)	inactive	
CCN1C/C(=C/c2ccc(N3CCOCC3)cc2)C(=O)/C(=C/c2ccc(N3CCOCC3)cc2)C1	100 µM (active)	
C=CCSc1nc(-c2ccc(OC)cc2)c(C#N)c(=O)n1CC=C		1.63% [at 17.1 µM, percent relative to cAMP agonist control]
CCN(CC)CCn1c2c(c(SCC(=O)Nc3nc4ccccc4s3)nc1=O)CCCC2	inactive	
O=C1CC(=O)N(CCc2ccccc2)C(=O)N1CCc1ccccc1	inactive	
CCOC(=O)c1sc(N2C(=O)C(O)=C(C(=O)c3ccco3)C2c2cccc([N+](=O)[O-])c2)nc1C (stereo not given)	inactive	
CCCCOc1ccccc1NC(=O)Cn1c(-c2cncs2)nc2ccccc21	inactive	
CC(NCc1cccn1C)c1ccccc1 (stereo not given)	inactive	
N#Cc1c(NC(=O)c2ccccc2)sc2c1CCCCC2		10.4% [at 17.1 µM, percent relative to cAMP agonist control]
CCOC(=O)C1=C(C)OC(N)=C(C#N)C1c1ccc(OC)c(CSc2ccccn2)c1 (stereo not given)		7.18% [at 17.1 µM, percent relative to cAMP agonist control]
COc1ccc(-c2cc(C(F)F)n3ncc(C(=O)N4CCc5ccccc54)c3n2)cc1	inactive	
CN(C)CC/C=C1/c2ccccc2Sc2c(O)cc(Cl)cc21	inactive	
CC(C)(C)c1cc(NC(=O)COC(=O)c2ccc(O)cc2O)n(-c2ccccc2)n1		8.65% [at 17.1 µM, percent relative to cAMP agonist control]
COc1ccc(-c2nc3n(c(=O)c2C#N)CCS3)cc1		4.85% [at 17.1 µM, percent relative to cAMP agonist control]
Cc1cscc1-c1ccc(C(=O)Nc2c(C)cccc2C)o1		7.37% [at 17.1 µM, percent relative to cAMP agonist control]
COC(=O)c1c(NC(=O)c2c(OC)cccc2OC)sc2c1CCCC2	inactive	
Cc1cccc(C(=O)Nc2ccc3c(c2)ncn3C)c1	inactive	
